KCNQ2 block = KCNQ2 (rat) channel inhibition; 310,000 compounds, 1.1% hits; B-score at 10 µM; CHO-K1 KCNQ2, FluxOR thallium flux, 20 min; hits give low values; O88943;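 active = fluorescence ratio B-score at most minus 3 library SDs, with starting brightness B-score within 2 library SDs, cut at about -5.5 in these data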
KCNQ2 pot = potentiators of rat KCNQ2 potassium channel. B-score at 10 µM. AID 2239. CHO-K1 KCNQ2, FluxOR thallium flux fluorescence; hits give high values. O88943. 310,000 compounds, 0.54% hits;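 active = fluorescence ratio B-score at least 3 SD of library B-scores, with initial fluorescence B-score within 3 of them, cut at about 5.3 in these data; same plate scores as AID 2156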;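 also: B-score of peak minus minimum over baseline fluorescence ratio after K+ and Tl+ stimulus; positive B-score means potentiation of KCNQ2 with more thallium influx and brighter signal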
Active calls of the source: *; i = inactive; x = not tested or not shown. This is a sample that favours compounds with a hit; in the whole collection about 1.6% have one here.

SMILES	KCNQ2 block	KCNQ2 pot
COc1cccc(CN2CCNC(=O)C2CC(=O)N(C)C2CCCCC2)c1 (centres undefined)	i	x
CC(C)(C)C(=O)Nc1cccc(S(=O)(=O)NC2=NCCC2)c1	i	x
COc1ccc(OC)c(NC(=O)c2cccc(NC(=O)c3ccccc3C(=O)O)c2)c1	i	0.69
Cc1ccc(S(=O)(=O)NC(C(=O)OCC(=O)NC(=O)c2cccn2C)C(C)C)cc1 (centres undefined)	i	0.09
COc1ccc(NC(=O)C(CC(=O)O)Cc2ccc(Cl)cc2)cc1 (centres undefined)	i	0.9
CN(C)C(=O)c1cn(-c2ccccc2)nc1-c1cccs1	i	0.55
O=C(N/N=C/C(Br)=C\c1ccccc1)c1cccs1	i	x
c1ccc(CC2CCN(C3=Nc4cccc5cccc3c45)CC2)cc1	-6*	-6
CC(C)Cc1nc(N2CCN(C(=O)C(C)C)CC2)c(C#N)c2c1CCC2	-6.5*	-6.5
C=CCn1c(SCC(C)=O)nc2scc(-c3ccc(C)o3)c2c1=O	i	x
Cc1occc1C(=O)Nc1ccccc1NC(=O)c1ccoc1C	i	0.04
CCOc1ccc(S(=O)(=O)Nc2nc3ccccc3nc2Nc2ccc(N3CCOCC3)cc2)cc1	-5.6*	-5.6
O=c1c2cc(Cl)ccc2[nH]c(=S)n1Cc1cccs1	i	5.3*
COc1cccc(C2C=C(c3ccc(Br)s3)Nc3ncnn32)c1OC (centres undefined)	-6.6*	-6.6
CCCCc1cc(=O)oc2cc(O)ccc12	i	x
CSC(=S)NCc1cccnc1	i	x
CCOc1ccc(C(=O)N/N=C/c2ccc(-c3ccc(S(=O)(=O)Nc4ncccn4)cc3)o2)cc1	i	1.6
COc1cccc(N2CCN(S(=O)(=O)c3ccc(-c4cnc(C5CC5)o4)cc3)CC2)c1	i	0.13
c1ccc(C(c2nnnn2C2CCCC2)N2CCN(c3nc4ccccc4s3)CC2)cc1 (centres undefined)	i	x
CN(Cc1ccsc1)C(=O)CCc1nnc(CCCc2ccccc2)o1	i	x
Cc1ccc(C(=O)C[n+]2cc(Br)cc(Br)c2)cc1[N+](=O)[O-]	i	0.08
O=C(COc1ccccc1)N(Cc1ccco1)c1ccc(O)cc1	i	x
Cc1cc(C(=O)NC(C)CCC(C)C)c2ccccc2n1 (centres undefined)	i	x
CCCCn1c(N)c(N(CCOC)C(=O)COC(=O)COc2ccccc2C#N)c(=O)[nH]c1=O	i	x
CCn1cnc2c1c(=O)n(Cc1cccc([N+](=O)[O-])c1)c(=O)n2Cc1ccccc1	i	0.22
SMILES	KCNQ2 block	KCNQ2 pot
O=C(COc1cc(Cl)c(Cl)cc1Cl)Nc1ccc([N+](=O)[O-])cc1Cl	i	x
CCOc1ccc(/C=C2\SC(=S)NC2=O)cc1OC	i	3.8
CCOc1ccccc1CN1CCNC(=O)C1CC(=O)N(C)C1CCOCC1 (centres undefined)	i	x
CCc1cc2c(SCC#N)ncnc2s1	i	0.88
COc1cccc(NC(=O)Nc2ccncc2)c1	i	0.23
CN(CC1CCCN(CCc2cccc(C(F)(F)F)c2)C1)C(=O)c1cc2ccccc2o1 (centres undefined)	-7*	-7
Cc1c(C(=O)O)oc2ccc(S(=O)(=O)N3CCCC3)cc12	i	x
CCOC(=O)c1c(S(=O)(=O)Nc2ccccc2OCC)c(C)n(C)c1C	i	x
O=C(/C=C/c1ccccc1)C1C(=O)c2ccccc2C1=O	i	5.8*
Cc1cc(C)cc(NC(=O)C(OC(=O)C2=COCCO2)c2ccccc2)c1 (centres undefined)	-6.6*	-6.6
COc1cc(C(=O)NC(=S)N(CCc2ccccc2)CCc2ccccc2)cc(OC)c1OC	i	18*
CCc1nc2ccccc2c(C(=O)OCC(=O)NC(=O)c2cccn2C)c1C	-5.6*	-5.6
CN(C)/N=C/C=C1\CCC/C(=C\c2ccc(F)c(F)c2)C1=O	-7.1*	-7.1
O=C1c2ccccc2C(Nc2ccc(S(=O)(=O)N3CCCCCC3)cc2)N1c1ccccn1 (centres undefined)	i	x
COc1ccc(S(=O)(=O)N(C)c2ccc(C(=O)NCC3CCCO3)cc2)cc1OC (centres undefined)	i	0.44
CC(=O)c1cnc2c(-c3ccc(Cl)cc3)c(C)nn2c1C	-5.8*	-5.8
Cc1ccc(N=Cc2cc(Cl)cc(Cl)c2O)nc1	i	12*
CC(C)(C)n1nnnc1C(c1cccnc1)N1CCN(c2cccc(C(F)(F)F)c2)CC1 (centres undefined)	i	1.6
COC(CN(C)S(=O)(=O)c1cc2c3c(c1)CCC(=O)N3CCC2)OC	i	x
CCC(C)(C)n1nnnc1C(c1cccc(C#N)c1)N1CCN(c2cc(C)ccc2C)CC1 (centres undefined)	-5.8*	-5.8
NS(=O)(=O)c1ccc(Sc2ccc3c(c2)CCC3)nc1	i	1.3
CCC1(c2ccc(Cl)cc2)NC(=S)N(c2ccccc2)N1 (centres undefined)	i	11*
Cc1c2cnn(-c3ccccc3)c(=O)c2c(C)n1CCCC(=O)NCCN1CCN(C)CC1	i	0.79
COc1ccc([N+](=O)[O-])cc1NC(=O)CSCc1ccc(Br)cc1	i	5.5*
CCOc1ccc2nc(N3C(=O)/C(=C/c4ccc(Cl)cc4)NC3=S)sc2c1	i	15*
SMILES	KCNQ2 block	KCNQ2 pot
COc1cccc(CNC(=O)C2CCN(S(=O)(=O)N3CCC(C)CC3)CC2)c1	i	2.6
CCCCn1c(N)c(N(CC)C(=O)CSCC(=O)Nc2ccc(OC)cc2)c(=O)[nH]c1=O	i	x
CC(=O)Nc1ccccc1OCC(O)CS(=O)(=O)c1ccc(C(F)(F)F)cn1 (centres undefined)	i	0.29
Oc1ccc(O)c(Cc2nc3ccccc3s2)c1	-5.6*	-5.6
COc1ccc(C(CC(=O)O)NC(=O)c2ccccc2[N+](=O)[O-])cc1 (centres undefined)	i	x
COc1cc2c(cc1OC)CN(C1CC(=O)N(c3c(C)cccc3C)C1=O)CC2 (centres undefined)	i	x
O=C(NCc1nnc(SCc2ccc(F)cc2)n1-c1ccc(F)cc1)C12CC3CC(CC(C3)C1)C2	i	0.34
Cc1cccc(N2CCN(C(=O)CSCc3c(C)noc3C)CC2)c1C	-6*	-6
OC1(CNCc2cn[nH]c2-c2cc3ccccc3o2)CCCCC1	i	0.28
CCCc1cnc(N2CCN(C(=O)c3ccccc3)CC2)nc1	i	0.91
COc1cccc(C(=O)NC(=S)N2c3ccccc3CC2C)c1OC (centres undefined)	i	0.66
COc1ccc(N(C(=O)c2snc(C(N)=O)c2N)C(C(=O)NC2CCCC2)c2cccs2)c(OC)c1 (centres undefined)	-8*	-8
NS(=O)(=O)c1ccc(N=Nc2ccc(O)c3ncccc23)cc1	i	0.44
CCN(C(=O)c1cccc(S(=O)(=O)N2CCCCC2)c1)C1CCS(=O)(=O)C1 (centres undefined)	i	x
O=C(CCCC(=O)OCC(F)(F)C(F)F)Nc1ccccc1F	i	x
Cc1cc(NC(=O)c2cc(-c3ccc(C)s3)nc3ccccc23)no1	i	x
COCCCC1CCN(C(=O)C2CCC(=O)N(CCc3cccc(F)c3)C2)CC1 (centres undefined)	i	x
CCC1(c2ccccc2)NC(=S)N(c2ccc(C)cc2)N1 (centres undefined)	i	13*
COc1cccc(N(C(=O)c2sc(C)nc2C)C(C(=O)NCC2CCCO2)c2ccccc2)c1 (centres undefined)	i	1.1
